The structures appear in SMILES notation. Records with an inconclusive call do not appear. A number with no mark means an inactive call. Calls follow the shape of the dose curve; as a rule, active = well fitted cell-killing curve with a large enough effect in the repeat runs; inconclusive = weak or mixed curves, or effect the other way; inactive = flat fitted curve, though single readings scatter.
% is scaled to controls: 0 for no effect and ±100 for the full control effect.

The test is described as follows: qHTS assay to identify small molecule antagonists of the androgen receptor (AR) signaling pathway using the MDA cell line in the presence of 0.5 nM R1881 - cell viability counter screen (AID 1259242). Also: nearly all actives have a fitted effect of over 45% in size. As to conditions: MDA-kb2 viability, CellTiter-Fluor protease fluorescence, 16 h; series mostly up to 92.4 µM; viability change, negative = cytotoxic: at the top concentration. The procedure, abridged:
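Viability of MDA-kb2 cells was multiplexed with the luciferase AR readout; after 16 hr with compounds and R1881 at 0.5 nM final, CellTiter-Fluor fluorescence was recorded.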
For orientation: Quantitative high-throughput screening tests each substance at several concentrations.
For the compound `CC(C)c1ccccc1`, the “viability change, negative = cytotoxic” value is 6.71%. For `CC(C)CCCCCCc1ccc(OCCOCCO)cc1`, the “viability change, negative = cytotoxic” value is 3.25%. Regarding `Cc1ccsc1C(=CCCN1CCC[C@@H](C(=O)O)C1)c1sccc1C`, the “viability change, negative = cytotoxic” value is -0.528% [at 42.5 µM].

Take `Cc1ncc(CO)c(CN)c1O`: the “viability change, negative = cytotoxic” value is 1.7% [at 42.5 µM]. For `CC(CNC1CCCCC1)OC(=O)c1ccccc1` (stereo not drawn), the “viability change, negative = cytotoxic” value is -0.0084% [at 42.5 µM]. As for `COc1ccc(S(=O)(=O)Nc2nnc(CC(C)C)s2)cc1`, the “viability change, negative = cytotoxic” value is 1.59% [at 42.5 µM].

For `Cn1cnc2c(F)c(Nc3ccc(Br)cc3Cl)c(C(=O)NOCCO)cc21`, the “viability change, negative = cytotoxic” value is 2.64% [at 42.5 µM]. `CO[C@@]1(NC(=O)CSCC#N)C(=O)N2C(C(=O)O)=C(CSc3nnnn3C)CS[C@@H]21`: the “viability change, negative = cytotoxic” value was -0.353% [at 42.5 µM]. With `C[C@@H]1CN(c2c(F)c(F)c3c(=O)c(C(=O)O)cn(C4CC4)c3c2F)C[C@H](C)N1`, the viability change, negative = cytotoxic is 2.13% [at 19 µM].

Take `CC(=O)N(CC(O)CN(C(C)=O)c1c(I)c(C(=O)NCC(O)CO)c(I)c(C(=O)NCC(O)CO)c1I)c1c(I)c(C(=O)NCC(O)CO)c(I)c(C(=O)NCC(O)CO)c1I` (stereo not drawn): the “viability change, negative = cytotoxic” value is -0.608% [at 42.5 µM]. Consider `CC(C)(C)c1cccc(O)c1`, for which the “viability change, negative = cytotoxic” value is -0.853%. In the case of `C[C@@H](N)C(=O)O`, the “viability change, negative = cytotoxic” value is 3.27% [at 42.5 µM]. For `CCC(=O)O[C@]1(C(=O)SCF)[C@H](C)C[C@H]2[C@@H]3C[C@H](F)C4=CC(=O)C=C[C@]4(C)[C@@]3(F)[C@@H](O)C[C@@]21C`, the “viability change, negative = cytotoxic” value is 4.99% [at 42.5 µM]. Turning to `Cc1c(C(=O)NCCO)[n+](=O)c2ccccc2n1[O-]`, the “viability change, negative = cytotoxic” value is 6.58% [at 42.5 µM]. With `C=Cc1ccccc1`, the “viability change, negative = cytotoxic” value is -3.57%.

Turning to `CCCNC(C)C(=O)Nc1c(C)csc1C(=O)OC` (stereo not drawn), the “viability change, negative = cytotoxic” value was 2.02% [at 42.5 µM]. Consider `CCN(CC)CCNC(=O)COc1ccc(Cl)cc1`, for which the “viability change, negative = cytotoxic” value is 4.33% [at 42.5 µM]. For `CC(=O)OC(C)OC(C)=O` the value was 0.0025%; for `CN(C)Cc1ccccc1`, 5.22%; for `O=c1oc2c(O)c(O)cc3c(=O)oc4c(O)c(O)cc1c4c23`, -6.98% [at 19 µM].

`Cc1cc(S(=O)(=O)O)c(N)cc1Cl`: the “viability change, negative = cytotoxic” value is 2.79%. As for `O=c1[nH]c(=O)n([C@H]2C[C@H](O)[C@@H](CO)O2)cc1C(F)(F)F`, the “viability change, negative = cytotoxic” value is 0.995% [at 42.5 µM]. Then `CC1=C2[C@H](/C=C(\C)C(=O)O)CC[C@@H](C)[C@H]2CC1`, with 4.51%. `Nc1cccc(S(=O)(=O)O)c1`: the “viability change, negative = cytotoxic” value is -1.22%. `FC(F)(F)C(F)(F)C(F)(F)C(F)(F)C(F)(F)C(F)(F)C(F)(F)C(F)(F)Br`: the “viability change, negative = cytotoxic” value is -0.238% [at 42.5 µM]. Consider `N#CSCC(=O)O`, for which the “viability change, negative = cytotoxic” value is 2.95% [at 42.5 µM]. `CC(=O)O[C@H]1CC[C@@]2(C)C(=CC[C@@H]3[C@@H]2CC[C@]2(C)C(C(C)=O)=CC[C@@H]32)C1`: the “viability change, negative = cytotoxic” value was -1.66% [at 42.5 µM]. Then `CCCC(CCC)(C(=O)OCC)C(=O)OCC`, with -2.06% [at 42.5 µM]; and `CC(Oc1c(Cl)cccc1Cl)C1=NCCN1` (stereo not drawn), with -0.805% [at 42.5 µM]; and `CC1=C(CC(=O)O)c2cc(F)ccc2/C1=C\c1ccc(S(C)(=O)=O)cc1`, with -10.5% [at 42.5 µM].

As to `OCCN(CCO)c1ccccc1`, the “viability change, negative = cytotoxic” value is 2.01%. `CCN(CC)CC1CCCCN1CC(=O)N1c2ccccc2C(=O)Nc2cccnc21` (stereo not drawn): the “viability change, negative = cytotoxic” value is 8.7% [at 42.5 µM]. As to `COC(C)CCO` (stereo not drawn), the “viability change, negative = cytotoxic” value is 4.22%. Then `COC(=O)C(C)O` (stereo not drawn), with 7.04%; and `O=Cc1ccc(O)c(O)c1O`, with -13.7% [at 42.5 µM].

On to `CN1CCN(N)CC1`, for which the “viability change, negative = cytotoxic” value is 5.55% [at 42.5 µM].

For the compound `CN1CCN(C2=Nc3cc(F)ccc3Cc3ccccc32)CC1`, the “viability change, negative = cytotoxic” value is 0.637% [at 42.5 µM]. For `CC1(O)CSC(C)(O)CS1` (stereo not drawn) the value was 0.417%.
